PubChem BioAssay AID1117319 (Southern Research Institute, 2015)
“And” between values parts separate entries of the source, which are not always exact repeats. Equal values may be shown once. Among all 260,000 compounds or so, about 1,500 (0.58%) were called active. Not shown: some 5% with an inconclusive outcome.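 Rule for the calls: active = inhibition above a set limit at one or more doses, reproduced on every date tested; inconclusive = results disagree between test dates, or hit never tested in dose response; inactive = the rest.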 Not all results are given here. Potency and affinity values are given separately.

Target: Virion infectivity factor (Human immunodeficiency virus type 1 group M subtype B (isolate BH10)) + Virion infectivity factor (Human immunodeficiency virus type 1 group M subtype B (isolate BRU/LAI)) + Virion infectivity factor (Human immunodeficiency virus type 1 group M subtype B (isolate PCV12)) + Virion infectivity factor (Human immunodeficiency virus type 1 group M subtype B (isolate HXB2)) + DNA dC->dU-editing enzyme APOBEC-3G (Homo sapiens) (UniProt P69720+P69721+P69722+P69723+Q9HC16)
Assay: inhibitors of Vif binding to APOBEC3G peptide, primary screen, biochemical, TR-FRET, GST-Vif 1-94, biotin-A3G peptide, dose response retest (AID 1117319);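 note: Vif residues 1-94 fused to GST binding biotinylated APOBEC3G peptide 110-148; 0% = full assay without inhibitor and 100% = GST in place of GST-Vif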
Details: hits give high values

inhibition, inactive:
C=CCn1c(O)c(C(CC)=NCCN2CCOCC2)c(=O)[nH]c1=O 65.5%, CCCCn1c(O)c(C(CC)=Nc2ccc3c(c2)CCC3)c(=O)[nH]c1=O 7.31%, COc1ccccc1NC(=O)Cn1cnc2sc(C(=O)Nc3ccc(OC)c(OC)c3)c(C)c2c1=O 0.19%, COc1ccc(S(=O)(=O)N2CCCCCC2)cc1C(=O)N(C)Cc1ccc(F)cc1 4.27%, CCN(CC)S(=O)(=O)c1cccc2cc(C(=O)O)c(O)cc12 -3.16%, C=CCNS(=O)(=O)c1cccc2cc(C(=O)O)c(O)cc12 -0.91%, Cc1ccc(N2C(=O)N(c3ccc(C)cc3)C3CS(=O)(=O)CC32)cc1 (stereo not given) -8.71%, C=CCn1c(COc2ccc(F)cc2)nnc1SCC(=O)N1CC(=O)Nc2ccccc21 3.87%, CCOC(=O)c1cc(C)n(Cc2ccccc2)c1C 24.3%, CCOC(=O)c1c(C=O)c(C)n(Cc2ccccc2)c1C 4.84%, FC(F)(F)c1cc(-c2ccco2)nc(NCc2ccc(Cl)cc2)n1 3.96%, Fc1ccc(CNc2nc(-c3ccco3)cc(C(F)(F)F)n2)cc1 9.71%, FC(F)(F)c1cc(-c2ccco2)nc(NCc2ccccc2)n1 15.6%, FC(F)(F)c1cc(-c2ccccc2)nc(NCc2cccnc2)n1 -5.26%, COc1ccc(/C=N/NC(=O)c2cccc([N+](=O)[O-])c2)cc1OS(=O)(=O)c1ccccc1 2.68%, COc1ccc(NC(c2ccccc2)c2ccncc2)cc1 (stereo not given) 7.39%, CCC(C)(C)NC(=O)C(c1ccc(C)cc1)N(CCN1CCOCC1)C(=O)CNC(=O)c1cccs1 (stereo not given) 2.09%, Cc1c(NC(=O)Cc2noc3ccccc23)cccc1[N+](=O)[O-] -3.42%, CCN(CCCNC(=O)CN(C)S(=O)(=O)c1cccc2nsnc12)c1ccccc1 20.3%, Cc1ccsc1/C=N/n1cnnc1 -12.8%, O=Cc1ccc(-c2cccs2)s1 -3.47%, CC(=O)c1ccc(-c2cccs2)s1 2.24%, CCCCC(=O)N/N=C/c1sccc1C -0.53%, CCOC(=O)c1[nH]c(C)c(C(=O)N(CC)CC)c1C 4.43%, CC(=O)NS(=O)(=O)c1ccc(NC(=O)c2ccc(-n3nc(C)cc3C)cc2)cc1 0.12%, CCOC(=O)C1CCN(C(=O)COC(=O)c2cc(-c3cccs3)nn2-c2ccccc2)CC1 -3.24%, O=C(O)CCN1/C(=C/C=Nc2ccccc2)Oc2ccccc21 20.6%, O=S1(=O)CC(O)C(NCc2ccco2)C1 (stereo not given) 11.1%, COc1ccc(NC2CS(=O)(=O)CC2NCc2ccccc2)cc1 (stereo not given) -0.42%, COc1ccc(C2c3c(oc4ccccc4c3=O)C(=O)N2c2ccccn2)cc1OC (stereo not given) -8.31%, COC(=O)c1cc(O)c(O)c(O)c1 16.7%, COC1OC(COC(=O)c2ccccc2)C(OC(=O)c2ccccc2)C1OC(=O)c1ccccc1 (stereo not given) 3.23%, O=C1c2ccccc2C(=O)N1CCc1csc(-c2ccccc2)n1 0.09%, O=C(O)CC(c1ccccc1)c1ccccc1 0.95%, O=C(O)CC(Cn1[nH]nnc1=S)c1ccccc1 (stereo not given) -2.23%, Cc1cccc(N=CC=C2OC(C)(C)C(C)(C)O2)c1 -6.65%, Cc1ccc(NC(=O)CNC(=O)c2ccc(C(C)(C)C)cc2)cc1S(=O)(=O)N1CCOCC1 0.79%, CCO[C@H]1OC(C(=O)N2CCN(Cc3ccc4c(c3)OCO4)CC2)=C[C@@H](c2cn(C(C)=O)c3ccccc23)[C@@H]1CCCO -9.76%, O=C(CN1C(=O)NC2(CCCCC2)C1=O)NCc1ccc2c(c1)OCO2 -8.65%, O=C(CN1C(=O)NC2(CCCCCC2)C1=O)NCc1cccs1 -5.46%, CC1CCC2(CC1)NC(=O)N(CC(=O)NCc1cccs1)C2=O (stereo not given) -3.91%, CC1CCC2(CC1)NC(=O)N(CC(=O)NCc1ccc3c(c1)OCO3)C2=O (stereo not given) -3.28%, O=C(c1nc2ccccn2c1CNCCCn1cccn1)N1CCCC1 23.8%, C/C(=N\NC(=O)Cn1ccc(C(F)(F)F)n1)c1ccc2c(c1)OCO2 -1.38%, CCN(CC)CCOC(=O)c1ccc(NC(=O)c2cccc(C)c2[N+](=O)[O-])cc1 2.15%, COc1ccc(CNC(=O)C(c2ccncc2)N(C(=O)Cc2cccs2)c2cccnc2)cc1 (stereo not given) 2.85%, COc1ccc(NC(=O)C[C@H]2C(=O)N(Cc3cccnc3)C[C@@H]2Cc2ccccc2)cc1 -1.58%, CCCNC(=O)Cc1ncn[nH]1 -3.15%, O=C(NCCc1ccccc1)c1ncn[nH]1 28.1%, O=C(CCN1C(=O)c2ccccc2C1=O)CN1CCOCC1 -9.57%, O=C(NC1CCCC1)C(c1ccc(Cl)cc1)N1CCc2ccccc21 (stereo not given) 2.15%, CCc1ccc(CN(Cc2cccnc2)C(=O)/C=C/c2ccc(OC)cc2)cc1 -6.21%, CC(C)(C)c1ccc(C(=O)N2CCN(c3ncccn3)CC2)cc1 -3.51%, CCN1C(=O)/C(=C/N2CCc3ccccc32)SC1=S 2.5%, c1ccc2c(c1)CCN2CCN1CCc2ccccc21 -3.68%, O=C(C#Cc1ccccc1)c1ccccc1 -8.84%, COc1ccc(Cl)cc1N(CC(=O)Nc1cccc(SC)c1)S(C)(=O)=O 4.16%, CCN1C(=O)/C(=C/N(C)c2ccccc2)OC1=S 0.98%, CC(C)(C)c1ccc(OCCC(=O)Nc2cccc(S(=O)(=O)NC3=NCCCCC3)c2)cc1 -0.89%, COc1ccc(Nc2nc(C(=O)NCc3ccco3)cs2)cc1 -1.71%, O=C(NCc1ccco1)c1csc(Nc2ccccc2Cl)n1 -7.13%, O=C(CNC(=O)c1ccccc1F)OCCOc1cccc(Cl)c1 3.91%, Cc1ccc(CCNC(=O)C2CC(c3ccccc3C(F)(F)F)=NO2)cc1 (stereo not given) -3.19%, NC1=C(Br)C(=O)c2ncccc2C1=O 0.39%, COc1ccc(-c2c(N)cnc(C(=O)O)c2C)c(OCc2ccccc2)c1OC 2.47%, COc1ccc(N)c2c1C(=O)c1ccccc1C2=O -29.2%, Cc1cccc(N2C(=O)c3ccc(Br)cc3C2=O)n1 1.11%, COc1ccc(C2=C(N)c3ccccc3C2=O)cc1 29%, COc1ccc(-c2c(C#N)cnc(C)c2C)c(O)c1OC -2.84%, COc1ccc(CC(=O)Nc2ccc(C(N)=O)cc2)cc1 15.2%, CCOc1ccc(N2C(=O)CC(N(Cc3ccco3)C(=O)CC)C2=O)cc1 (stereo not given) 0.31%, Cc1c(N/C(=N/S(=O)(=O)c2ccc(F)cc2)c2ccccc2)c(=O)n(-c2ccccc2)n1C 0.73%, Cc1sc2nc(CSC(C)C(=O)NC3(C#N)CCCCC3)[nH]c(=O)c2c1C (stereo not given) 9.91%, C[C@]12C=CC(=O)C=C1CCC1C2CC[C@@]2(C)C1CCC21OCCO1 (stereo not given in full) -4.95%, C=C(C)COc1ccc2c(CC)cc(=O)oc2c1C -15.7%, O=C(CCCN1C(=O)/C(=C\c2ccccc2)SC1=S)Nc1ccc(O)cc1 7.93%, O=C(CCN1C(=O)/C(=C/c2ccco2)SC1=S)Nc1ccc(O)cc1C(=O)O 20.3%, O=C(CCCN1C(=O)/C(=C\c2cccs2)SC1=S)Nc1ccccc1O 3.84%, COc1ccc(/C=C2/SC(=S)N(CCCC(=O)Nc3cccc(O)c3)C2=O)cc1 4.43%, CCN1C=C(Cc2ccccc2C)C2=C(C1)C(c1ccccc1C)C(C#N)=C(N)O2 (stereo not given) 3.15%, O=C(CCC(=O)Nc1ccccc1Cl)NNC(=O)Nc1cccc([N+](=O)[O-])c1 -2.42%, c1ccc(N2CCN(c3cnccn3)CC2)nc1 -2.48%, c1ccc(N2CCN(c3ncccn3)CC2)cc1 2.21%, Cc1ccc(Sc2ncccc2C(=O)O)cc1 1.95%, O=C(NCC(c1ccco1)N1CCCC1)c1cn(-c2ccccc2)nc1-c1ccc(F)cc1 (stereo not given) -3.8%, C[C@H](NS(=O)(=O)c1ccccc1)C(=O)N1CCN(C(c2ccccc2)c2ccccc2)CC1 0.88%, COc1ccc(OC)c(NS(=O)(=O)c2ccc(Br)s2)c1 2.77%, Oc1cccc2ccc(N3CCOCC3)nc12 -8.55%, CC(C)(C)C(=O)Oc1cc(N)n(S(=O)(=O)c2ccccc2)n1 -2.72% and -3.77%, COc1ccc(CN(C(=O)c2cccs2)c2ccccc2C(=O)O)cc1 -12.9%, O=C1OCCC1Sc1ncnc2sc3c(c12)CCC3 (stereo not given) 21.7%, CN(Cc1ccccc1)C(=O)COC(=O)C1CCN(S(=O)(=O)c2ccc3c(c2)OCCO3)CC1 -5.03%, Cc1ccc(C)c(/C(O)=C2\C(=O)C(=O)N(CCCN3CCOCC3)C2c2cccnc2)c1 (stereo not given) -1.34%, COC(=O)c1[nH]c(C)c(/C(O)=C2\C(=O)C(=O)N(CCN3CCOCC3)C2c2ccco2)c1C (stereo not given) 10.8%, CC(CCc1ccccc1)NC(=O)c1nnc(Cc2ccc(Cl)cc2)o1 (stereo not given) -1.14%
